Source: PubChem BioAssay (Broad Institute)
FGF22 binding – binders of human FGF22 protein, primary screen, FGF22 synaptogenesis inhibitor project, biophysical, thermal shift, single point | Fibroblast growth factor 22 (Homo sapiens), Q9HCT0 | activity (Tm shift, normalised), % at 9.99 µM | AID 651658, 2012 | actives 1.5% (n = 340,000) | recombinant FGF22 thermal shift, SYPRO orange fluorescence; percent of sucrose octasulfate shift, DMSO zero;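 active = mean Tm shift, scaled 0 neutral to 100 positive control, at about 1.3% or above, every replicate too, limit read from the data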
ERAP1 HTS inh – human ERAP1 aminopeptidase inhibitors, primary screen, biochemical, single point, plate reader; recombinant ERAP1, Leu-AMC fluorescence, 60 min; inhibition, % at 10.7 µM; actives 0.15% (n = 340,000); AID 652197, 2013;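 active = mean replicate inhibition of at least 30%, or all replicates individually reaching that 30% level; inactive = mean below 30% and not every replicate reaching it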
Casp6 inh – human caspase-6 inhibitors, primary screen, biochemical, VEID-R110 fluorescence, single point, set 2; P55212; actives 0.53% (n = 350,000); AID 686996, 2013; inhibition, % at 12.5 µM; purified caspase-6, Z-VEID-R110 cleavage fluorescence;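 active = mean inhibition across replicates at least about 35%, with every replicate also reaching that limit, limit read from the data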
Target sequence (P55212 24-179 limits assumed): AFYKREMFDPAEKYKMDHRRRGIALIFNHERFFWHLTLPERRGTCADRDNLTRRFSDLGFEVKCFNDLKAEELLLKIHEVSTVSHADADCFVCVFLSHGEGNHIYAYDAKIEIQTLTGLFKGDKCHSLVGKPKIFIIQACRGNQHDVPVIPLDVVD
Target sequence (P55212 194-293 limits assumed): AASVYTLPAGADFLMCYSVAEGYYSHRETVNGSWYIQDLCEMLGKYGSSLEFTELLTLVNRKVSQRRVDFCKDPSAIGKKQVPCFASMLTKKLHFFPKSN
SIRT5 inh – SIRT5 desuccinylase inhibitors, primary screen, biochemical, fluorescence imaging, single point, set 5; inhibition, % at 15 µM; NAD-dependent protein deacylase sirtuin-5, mitochondrial (Homo sapiens), Q9NXA8; AID 652115, 2013; actives 1.1% (n = 330,000); Purified SirT5, succinyl-peptide AMC, trypsin-coupled fluorescence; in the data active = inhibition above about 15%
Target sequence (Q9NXA8 whole entry, looked up): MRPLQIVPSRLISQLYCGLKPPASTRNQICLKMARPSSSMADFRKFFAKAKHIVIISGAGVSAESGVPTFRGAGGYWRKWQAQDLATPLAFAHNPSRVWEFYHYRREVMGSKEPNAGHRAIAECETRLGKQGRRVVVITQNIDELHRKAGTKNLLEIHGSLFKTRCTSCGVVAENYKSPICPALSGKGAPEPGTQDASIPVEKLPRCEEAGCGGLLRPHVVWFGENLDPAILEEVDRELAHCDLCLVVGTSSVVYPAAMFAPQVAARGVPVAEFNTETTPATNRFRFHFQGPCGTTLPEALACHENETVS
GSIS activator – GLuc luminescence reporter in INS-1E cells, primary screen for activators of glucose-dependent secretion of insulin. activation, % at 16.6 µM. INS-1E GLuc reporter insulin secretion, 2-3 h. actives 0.61% (n = 370,000);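 active = lowest replicate activation of at least 40%, so every replicate reaches that level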
Large screens that a line does not name were inactive. In the library only some 3.3% were active in any assay of this set; here they are far more common.

Cc1cc(C(=O)CN2CCCC2)c(C)n1-c1ccc(Cl)cc1	none (no result: GSIS activator)
CCCCCCCCCc1conc1C(=O)/C=C/c1ccco1	Casp6 inh 67 (no result: SIRT5 inh, GSIS activator)
CCC1=NN2C(=N)/C(=C\c3cccn3-c3ccc(C)c(C)c3)C(=O)N=C2S1	none (no result: SIRT5 inh)
C[C@@H]1CN([C@H](C)CO)C(=O)c2cc(N(C)C)ccc2O[C@@H](C)CCCCO[C@@H]1CN(C)S(=O)(=O)c1cccs1	none (no result: GSIS activator)
Cc1ccc(C)c(/C=C/C(=O)c2ccccc(=O)c2O)c1	none (no result: FGF22 binding, ERAP1 HTS inh, Casp6 inh, SIRT5 inh)
CCS(=O)(=O)N1CC2(CN(C(=O)Cc3ccccn3)[C@H](CO)c3[nH]c4cc(OC)ccc4c32)C1	none (no result: FGF22 binding, SIRT5 inh)
CC1(C)C2CCC1(C)C(OC(=O)C[n+]1ccccc1)C2 (configuration not stated)	none
C/C(=N/NC(=O)c1cc(C(C)C)[nH]n1)c1cccs1	none (no result: FGF22 binding, ERAP1 HTS inh, Casp6 inh, SIRT5 inh)
COc1ccc(NC(=O)/C=C/c2ccc(Br)o2)cn1	SIRT5 inh 33.8
CC(C)(C)c1ccc(N/N=C(\C#N)S(=O)(=O)C(C)(C)C)cc1	none
COc1cccc(NC(=O)N[C@@H]2CC[C@@H](CC(=O)Nc3ccc(-c4ccccc4)cc3)O[C@H]2CO)c1	none
N#CCCN(C(=O)COC(=O)c1ccc2c(c1)NC(=O)CS2)c1ccc2c(c1)OCCO2	SIRT5 inh 37.1 (no result: FGF22 binding)
CCC1=NN2C(=N)/C(=C\c3cccn3-c3ccc(Cl)cc3)C(=O)N=C2S1	FGF22 binding 47
COCC#Cc1ccc2c(c1)O[C@@H](CN(C)C(=O)NC(C)C)[C@H](C)CN([C@H](C)CO)S2(=O)=O	none
COc1ccc(S(=O)(=O)Nc2ccccc2OC)cc1N=Nc1c(O)[nH]c(=S)[nH]c1=O	GSIS activator 99
N#CC(c1ccccc1)N(CCCCl)C(=O)c1ccccc1 (configuration not stated)	FGF22 binding 43
COC(=O)[C@H]1[C@H](CO)[C@H]2Cn3c(ccc(-c4ccncc4)c3=O)[C@H]2N1Cc1ccccc1F	ERAP1 HTS inh 30
CC#CC#Cc1cccc(=O)o1	Casp6 inh 53
C[C@H](CO)N1C[C@H](C)[C@H](CN(C)S(=O)(=O)c2ccc(Cl)cc2)Oc2ccc(NC(=O)Nc3ccc4c(c3)OCO4)cc2C1=O	none
OCCOCCn1c(C(CO)Nc2nc(-c3ccccc3Br)cs2)nc2ccccc21 (configuration not stated)	SIRT5 inh 23.4
Cc1ccc(C(=O)N2CCCC(Nc3ccc(F)c(F)c3)C2)cn1 (configuration not stated)	none
NNC(=O)c1sc(-c2ccccc2)cc1N	FGF22 binding 44
CCOC(=O)c1cc2c(=O)n3ccccc3nc2n(Cc2ccco2)c1=NC(=O)c1ccccc1OC	ERAP1 HTS inh 36.1
COc1ccc(NC(=O)CSc2ccc(-c3ccco3)nn2)cc1OC	GSIS activator 40.8
O=C(c1ccc(NS(=O)(=O)c2ccc(F)cc2)cc1)N1CCCCCC1	SIRT5 inh 17
O=c1c2ccccc2nc(/C=C/c2cccnc2)n1Cc1ccccc1	Casp6 inh 46.5
O=C(Nc1nnc(CCS(=O)(=O)c2ccc3ccccc3c2)s1)c1cccs1	GSIS activator 106.4 (no result: FGF22 binding, ERAP1 HTS inh, Casp6 inh, SIRT5 inh)
CO[C@H]1CN(C)C(=O)c2cc(NC(=O)C3CC3)ccc2OC[C@H](C)N(C(=O)c2ccccc2)C[C@H]1C	Casp6 inh 70
O=C(Nc1cc([N+](=O)[O-])ccc1O)c1ccc2c(c1)C(=O)N(Cc1ccco1)C2=O	Casp6 inh 42
C[C@@H]1CN([C@H](C)CO)C(=O)c2cc(NC(=O)CCC(F)(F)F)ccc2O[C@@H](C)CCCCO[C@@H]1CN(C)C(=O)C1CCCCC1	none
CN(C)c1ccc(CC(=O)N2CCCCC2c2cc(C(=O)Nc3ccccc3Cl)no2)cc1 (configuration not stated)	GSIS activator 45 (no result: SIRT5 inh)
Cc1ccccc1S(=O)(=O)NC(=O)C1(C)CCN1C(=O)C1(c2ccc(Cl)cc2)CCC1 (configuration not stated)	none (no result: SIRT5 inh)
COc1ccc(N2CCN(S(=O)(=O)c3ccc(-c4cc(C)no4)s3)CC2)cc1	GSIS activator 85.6
CC(C)[C@@H]1C(=O)NCCC=CC[C@H](C)Oc2ccccc2C(=O)N1C (mixture of isomers)	none (no result: FGF22 binding, ERAP1 HTS inh, Casp6 inh, SIRT5 inh)
OC(Cc1ccccc1Br)c1ncc(-c2ccc(Cl)cc2)[nH]1 (configuration not stated)	FGF22 binding 2.7
CCCCCCCCCCCCCCCC[N+](C)(C)CC	ERAP1 HTS inh 77, GSIS activator 298
C[C@H]1CCCCO[C@@H](CN(C)S(=O)(=O)c2ccccc2)[C@@H](C)CN([C@@H](C)CO)C(=O)c2cc(NC(=O)Nc3ccc(C(F)(F)F)cc3)ccc2O1	none
O=C1CSC(c2ccccc2)N1CC(O)c1ccc([N+](=O)[O-])cc1 (configuration not stated)	none
C[C@H]1CN([C@@H](C)CO)C(=O)c2cc(/C=C/c3ccccc3)cnc2O[C@H]1CN(C)S(=O)(=O)c1cccs1	none
COc1cccc(S(=O)(=O)N(C)C[C@@H]2Oc3ncc(-c4cccc(C(F)(F)F)c4)cc3C(=O)N([C@H](C)CO)C[C@@H]2C)c1	SIRT5 inh 20
CC(C)C(NC(=O)CCNC(=O)c1ccc([N+](=O)[O-])cc1)c1nc2ccccc2[nH]1 (configuration not stated)	ERAP1 HTS inh 67.0
COC(=O)c1ccc(CNC(=O)COC(=O)c2ccccc2-c2ccccc2)cc1	Casp6 inh 59
C[C@H](CO)N1C[C@H](C)[C@H](CN(C)Cc2ccccc2F)Oc2cc(C#CC3CC3)ccc2S1(=O)=O	SIRT5 inh 43.4 (no result: ERAP1 HTS inh)
CNC[C@@H]1Oc2ccc(NS(=O)(=O)c3cn(C)cn3)cc2CC(=O)N([C@@H](C)CO)C[C@@H]1C	none (no result: FGF22 binding)
C[C@@H]1CCCCO[C@@H](CN(C)C)[C@H](C)CN([C@@H](C)CO)C(=O)c2cc(NC(=O)Nc3ccc4c(c3)OCO4)ccc2O1	none
CC(=O)Nc1ccc(N/C=C(\C#N)S(=O)(=O)c2ccc(Cl)cc2)cc1	none
CCN(CC)c1nc(N)c(C#N)c(CC#N)c1C#N	none
O=C(CCc1nnc(CCCCc2ccccc2)o1)N(CCO)Cc1ccccc1	none
COc1ccccc1CN1C[C@@H](C)[C@H](OC)CN(C)C(=O)c2ccc(NC(C)=O)cc2OC[C@H]1C	none
C[C@H](CO)N1C[C@H](C)[C@@H](CN(C)Cc2ccccc2)Oc2ccc(NC(=O)Cc3cn(C)c4ccccc34)cc2CC1=O	none
COc1ccc(Cl)cc1NC(=O)CCN1CCN(Cc2ccccc2)CC1	SIRT5 inh 21.8
O=C(O)C1Cn2c(nc3c(c2=O)C2(CCCC2)Cc2ccccc2-3)S1 (configuration not stated)	FGF22 binding 43.4
O=C(Nc1ccc(-c2ccccc2)cc1)[C@H]1[C@H](CO)[C@H]2Cn3c(cccc3=O)[C@H]2N1CC1CCCCC1	SIRT5 inh 102 (no result: ERAP1 HTS inh, Casp6 inh)
